From PubChem BioAssay (Tox21)
Records with an inconclusive call do not appear. Activity calls are given as the source filed them. Calls follow the shape of the dose curve; as a rule, active = well fitted activation curve with a large enough effect in the repeat runs; inconclusive = weak or mixed curves; inactive = no such curve, though single readings can be large or run the other way.

experiment: qHTS assay for small molecules that induce genotoxicity in human embryonic kidney cells expressing luciferase-tagged ATAD5 (AID 651632); conditions: HEK293T ATAD5-luciferase induction, 16 h; series mostly up to 83.3 µM; activation: at the top concentration; also: nearly all actives have a fitted effect of over 15% in size
Text: U.S. Tox21 Program National Center for Advancing Translational Sciences [NCATS] NIH Chemical Genomics Center [NCGC] U.S. Environmental Protection Agency [EPA] National Institutes of Environmental Health Sciences [NIEHS] National Toxicology Program [NTP] U.S. Food and Drug Administration [FDA] Tox21 Assay Overview: As cancer cells divide rapidly and during every cell division they need to duplicate their genome by DNA replication. The failure to do so results in the cancer cell death. Based on this concept, many chemotherapeutic agents were developed but have limitations such as low efficacy and severe side effects etc. A new cell based assay was developed to find the compounds that effectively block DNA replication either by directly damaging DNA or by inhibiting other cellular mechanisms. Enhanced Level of Genome Instability Gene 1 (ELG1; human ATAD5) protein levels increase in response to various types of DNA damage. Using a luciferase reporter-gene tagged with ATAD5, a cell-based assay [developed by Kyungjae Myung, NHGRI, NIH] was used to measure the induction of ATAD5 in human embryonic kidney cells (HEK293T). So, increase in luciferase activity can be used to identify the compounds that cause genetic stress.
Tox21 Assay Protocol Summary: For genotoxicity screening, 2,000 cells in 5 uL/well were dispensed into white, solid-bottom 1536-well plates using a Multidrop Combi (Thermo Scientific) dispenser. Following transfer of 23 nL compound or DMSO vehicle by a pin tool, the plates were incubated 16 hr at 37C and 5% CO2. 5 ul Amplite (AAT Bioquest, Inc.) was then added to each plate and following 30 min incubation at room temperature, luciferase activity was quantified on a ViewLux CCD-based plate reader.
% is scaled to controls: 0 for no effect and ±100 for the full control effect.

| SMILES | activation | outcome |
| --- | --- | --- |
| Oc1ccc2c3c1O[C@H]1[C@@H](O)C=C[C@H]4[C@@H](C2)NCC[C@@]341 | 2.25% [at 95.3 µM] (inactive) |  |
| Clc1ccc(C(Cl)(Cl)Cl)cn1 | -1.95% (inactive) |  |
| CCCCS(=O)(=O)Cl | 1.99% (inactive) |  |
| CCC(=O)OC1(c2ccccc2)CCN(C)CC1 | -0.535% [at 95.3 µM] (inactive) |  |
| C=C(Cl)CCl | -3.87% (inactive) |  |
| C=CC=O | 0.905% [at 95.3 µM] (inactive) |  |
| CC(O)CCl (stereo not given) | -2.44% (inactive) |  |
| CCCN1CCC[C@@H]2Cc3nc(N)ncc3C[C@H]21 | -0.76% (inactive) |  |
| CCC1(c2ccccc2)CCC(=O)NC1=O (stereo not given) | 0.641% (inactive) |  |
| C[C@H](CN1CCOCC1)C(C(=O)N1CCCC1)(c1ccccc1)c1ccccc1 | -8.42% [at 95.3 µM] (inactive) |  |
| CCOC1Oc2ccc(OS(C)(=O)=O)cc2C1(C)C (stereo not given) | -6.02% (inactive) |  |
| COc1ccc(CN2CCNCC2)c(OC)c1OC | -2.53% [at 39.1 µM] (inactive) |  |
| COC(=O)c1ccccc1CS(=O)(=O)NC(=O)Nc1nc(OC)cc(OC)n1 | 2.71% (inactive) |  |
| COc1cccc(C=O)c1 | 1.1% (inactive) |  |
| O=C(Cl)CCl | 0.565% [at 95.3 µM] (inactive) |  |
| CCN[C@H](C)Cc1cccc(C(F)(F)F)c1 | 1.21% (inactive) |  |
| NCC1(CC(=O)O)CCCCC1 | -1.77% [at 39.1 µM] (inactive) |  |
| O=C1CC(=O)NC(=O)N1 | 1.6% (inactive) |  |
| Brc1c(Br)c(Br)c(Br)c(Br)c1Br | 2.71% [at 8.08 µM] (inactive) |  |
| N=C(N)[Se] | -2.53% [at 95.3 µM] (inactive) |  |

| SMILES | activation | outcome |
| --- | --- | --- |
| C=CCCC#N | 1.07% (inactive) |  |
| Cc1cc(OC(=O)N(C)C)nn1C(=O)N(C)C | 2.4% (inactive) |  |
| C[C@H]1CCCC(=O)CCC/C=C/c2cc(O)cc(O)c2C(=O)O1 |  | inactive |
| CC(C)c1ccc(O)cc1 | -2.92% (inactive) |  |
| CCN(CC)C1CCCCC1 | 1.12% (inactive) |  |
| Cc1ccc2cc(C)ccc2c1 | -0.737% (inactive) |  |
| COc1cc(CC(C)N)cc(OC)c1OC (stereo not given) | 1.8% [at 95.3 µM] (inactive) |  |
| CCOC(=O)COc1ccc(Cl)cc1Cl | 1.62% (inactive) |  |
| CCCCCCC(=O)CCCCCC/C=C/C[C@@H](O)[C@H](O)[C@@](N)(CO)C(=O)O |  | inactive |
| CNC(=O)Oc1cc(C)c(N(C)C)c(C)c1 | 2.17% (inactive) |  |
| CN1C(=O)COc2c(C(=O)NC3CN4CCC3CC4)cc(Cl)cc21 (stereo not given) | -4.78% (inactive) |  |
| NCCOS(=O)(=O)O | 2.92% (inactive) |  |
| O=c1[nH]oc2c1CCNC2 | -3.27% (inactive) |  |
| OP(O)c1ccccc1 | 1.6% [at 95.3 µM] (inactive) |  |
| c1ccc2c(c1)CCNC2 | -1.77% [at 95.3 µM] (inactive) |  |
| N#CC(Br)(Br)C(N)=O | 2.88% (inactive) |  |
| O=P(O)(O)CN(CP(=O)(O)O)CP(=O)(O)O | 2.29% [at 39.1 µM] (inactive) |  |
| Cc1ccc2c(c1)C1CN(C)CCC1N2 (stereo not given) | -2.29% (inactive) |  |
| CCC1(c2cccc(O)c2)CCCCN(C)C1 (stereo not given) | -1.41% [at 39.1 µM] (inactive) |  |
| N#CN=C1SCCN1Cc1ccc(Cl)nc1 | 1.59% (inactive) |  |
